Only some compounds are listed: those with a hit (about 32% of all), similar ones and a draw of the others.
CYP2C19 inh: inhibitors of human CYP2C19; CYP2C19 Supersomes, luciferin-H EGE luminescence, 30 min; inhibition, % at 5 µM; 96,000 tested, 21% active; P33261; AID 778;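 active = CYP2C19 inhibition above a set limit at 5 µM in the primary screen, cut at about 50% in these data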;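 also: plate controls were negative control wells for no effect and 2.5 mM tranylcypromine positive control for full effect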
Target sequence (P33261 whole entry, looked up): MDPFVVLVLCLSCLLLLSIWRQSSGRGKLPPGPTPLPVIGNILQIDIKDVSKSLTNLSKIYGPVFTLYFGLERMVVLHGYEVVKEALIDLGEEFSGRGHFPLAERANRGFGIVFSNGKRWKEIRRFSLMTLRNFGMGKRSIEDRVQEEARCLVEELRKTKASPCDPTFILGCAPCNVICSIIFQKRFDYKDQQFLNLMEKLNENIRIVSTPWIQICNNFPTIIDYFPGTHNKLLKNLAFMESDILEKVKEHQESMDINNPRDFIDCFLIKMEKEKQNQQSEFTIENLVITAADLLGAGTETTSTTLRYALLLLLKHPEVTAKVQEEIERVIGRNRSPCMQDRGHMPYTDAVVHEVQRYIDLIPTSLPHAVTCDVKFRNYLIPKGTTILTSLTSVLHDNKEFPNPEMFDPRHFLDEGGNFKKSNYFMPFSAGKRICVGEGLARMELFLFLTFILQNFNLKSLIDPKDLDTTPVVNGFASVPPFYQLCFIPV
CYP2C9 inhib: blocks human cytochrome P450 2C9 | inhibition, % at 5 µM | P11712 | 96,000 tested, 20% active | CYP2C9 Supersomes, luciferin-H conversion, luminescence | AID 777;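 active = blocking of liver enzyme CYP2C9 beyond about 50% at 5 µM, limit read from the data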
CYP2C19 activ: activators of human cytochrome P450 2C19; 96,000 tested, under 10 active; activation factor at 5 µM; recombinant CYP2C19, luciferin-H EGE luminescence; stronger effect = higher value; 0 = fully inhibited enzyme, 1 = untreated enzyme; AID 1025;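 active = activation factor of at least 2 at 5 µM in the primary screen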;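 also: 0 = wells with 2.5 mM tranylcypromine and 1 = vehicle-only wells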
CYP2C9 activ: activators of human CYP2C9; P11712; 96,000 tested, 1.4% active; recombinant CYP2C9, luciferin-H conversion, luminescence; stronger effect = higher value; factor 1 = untreated enzyme, 0 = blocked; activation factor at 5 µM;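 active = activation factor of 2 or more for CYP2C9 at a 5 µM dose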;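 also: 0 = sulfaphenazole-blocked wells and 1 = vehicle-only wells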
PostGolgi ctrl: inhibits growth of the yeast control strain. AID 738. inhibition, % at 10 µM. efflux-deficient yeast background strain, growth absorbance A615, 16 h. 98,000 tested, 5% active
PostGolgi yeast: growth inhibition of a yeast mutant, post-Golgi transport screen | post-Golgi transport phenotypic cell assay | 98,000 tested, 0.9% active | inhibition, % at 10 µM;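 also: yeast cells grown in 1536-well plates; yeast grown about 18 h at 30C before absorbance read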
Numbers without * were called inactive; . = no result shown. Rule as the data show it, unless noted: active = inhibition above about 30%; inactive = the rest.

SMILES	CYP2C19 inh	CYP2C9 inhib	CYP2C19 activ	CYP2C9 activ	PostGolgi ctrl	PostGolgi yeast
Cc1ccc(Cn2nnc3c(=O)[nH]c(C4CCCN(C(=O)Nc5ccc(F)cc5)C4)nc32)cc1 (configuration not stated)	-7.0	-1.0	1.1	1	2.4	-4.0
CCOc1ccccc1NC(=O)c1ccc(S(=O)(=O)N(C)C)cc1	28.4	36.5	0.7	0.6	2.4	-2.4
COC(=O)c1cc(OC)c(OC)cc1NC(=O)CCC1CCCC1	11.4	-3.9	0.9	1	26.5	0.0
Cc1nnc(SCCCN2C(=O)c3ccccc3C2=O)o1	59.5*	28.1	0.4	0.7	-3.7	27.3
O=C(CCC1CCCC1)Nc1ccon1	25.8	11.9	0.7	0.9	7.5	4.6
Cc1cccc(-c2cc3nc4c(c(N5CCOCC5)n3n2)CCCC4)c1	26.1	55.0*	0.7	0.4	72.3*	-6.8
O=C(C1CCCN(S(=O)(=O)c2cccc3nonc23)C1)N1CCN(c2cccc(Cl)c2)CC1 (configuration not stated)	37.0	43.4	0.6	0.6	44.8*	0.7
O=C1NC2(NN1c1ccccc1)C1CC3CC(C1)CC2C3 (configuration not stated)	-0.9	-6.4	1	1.1	-4.8	3.4
C=CCOC(=O)c1cc(-c2ccc(/C=C3\C(=O)NC(=O)C(C#N)=C3C)o2)ccc1Cl	23.9	61.0*	0.8	0.4	5.3	-8.5
CCCCN(C)C(=O)c1c[nH]c2ccc(S(=O)(=O)N3CCOCC3)cc2c1=O	.	.	.	.	-2.1	5.6
O=C1c2ccccc2C(=O)N1CCCCSc1nc2ccccc2o1	80.9*	66.5*	0.2	0.3	30.0*	10.6
CCOC(=O)C(NC(C)=O)(Nc1ccc(S(=O)(=O)Nc2cc(C)nc(C)n2)cc1)C(F)(F)F (configuration not stated)	3.6	11.6	1	0.9	1.6	-10.0
CCc1ccc(NC(=O)N(Cc2ccco2)C(C)c2cccs2)cc1 (configuration not stated)	23.7	42.2	0.8	0.6	20.2	-1.7
CN(C)c1ccc(C2NCCS2)cc1 (configuration not stated)	16.9	6.9	0.8	0.9	-3.9	16.2
Cc1onc(-c2c(Cl)cccc2Cl)c1C(=O)NCCc1ccc(S(N)(=O)=O)cc1	33.0	72.7*	0.7	0.3	-9.2	-2.1
c1ccc(CCSc2nccn2-c2ccccc2)cc1	60.7*	54.1*	0.4	0.5	2.0	-2.6
COc1cccc(Nc2nc(-c3sc(NC(=O)c4ccccc4)nc3C)cs2)c1	23.3	58.6*	0.8	0.4	18.3	-6.8
CCCN1CCN(C(=O)c2cccc3c2C(=O)N(CCOC)C3)CC1	-12.3	-16.1	1.1	1.2	-9.1	-1.4
C=CCS/C(=N\n1cnc2ccccc2c1=O)N(CC)CC	95.5*	63.4*	0	0.4	12.6	-6.0
CCOc1ccc(OCC)c(-c2c(=O)n(OCc3ccccc3Br)c3ccccc3[n+]2[O-])c1	74.3*	38.2	0.3	0.6	24.8	7.2
COc1ccc2[nH]cc(C3N4CC5(C)CN3CC(C)(C4)C5=O)c2c1 (configuration not stated)	22.5	-9.4	0.8	1.1	-3.0	-9.2
C=CCn1c(SCC(=O)c2ccc(OC)cc2)nnc1-c1cc2cccc(OC)c2o1	21.4	-11.2	0.8	1.1	1.8	-7.4
Cc1noc(NS(=O)(=O)c2ccc(NC(=O)COc3ccc(Cl)cc3Cl)cc2)c1C	-10.1	71.3*	1.1	0.3	-4.4	8.1
CCSC1(SCC)N=C(N)C2(C#N)C(c3ccc(F)cc3)C12C#N (configuration not stated)	61.5*	57.8*	0.4	0.4	1.8	-0.7
Nc1cc(-c2ccc(Br)cc2)nn1S(=O)(=O)c1cccc2nsnc12	96.4*	88.8*	0	0.1	83.1*	44.1*
NS(=O)(=O)c1cc(C(=O)N2CCc3ccccc32)c(Cl)cc1Cl	4.0	32.2	1	0.7	7.6	-11.0
Cc1ccc2cc(CN(C(=O)c3ccncc3)C(C)C)c(=O)[nH]c2c1	23.4	22.5	0.8	0.8	3.9	3.9
COc1ccc(OCCCC(=O)NCC(C)C)cc1	42.4	18.7	0.6	0.8	3.1	-1.3
CCCN1C2CCCC1CC(NC(=O)c1cc(OC)c(OC)c(OC)c1)C2 (configuration not stated)	1.9	0.3	1	1	7.2	2.8
CCOc1ccc(/C=C/[N+](=O)[O-])c2ccccc12	19.1	8.5	0.8	0.9	80.7*	77.6*
